D1 ag = activates the human D1 dopamine receptor. AID 504660. HEK293 T-REx D1 cells, calcium flux, agonist mode. activation, % at 2 µM. hit rate 1% among 360,000; in the data active = activation above about 30%; also: 0% is about no effect
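Agonism was scored from calcium flux recorded over 180 s (1 read/s) after pintool compound addition, following a 10-cycle baseline. Cells were inducible force-coupled HEK293 TREx D1, plated overnight at 30 C and loaded with no-wash calcium dye.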
TRPV1 PAM = enhances activation of the human vanilloid receptor TRPV1. Q8NER1. TRPV1-expressing cells, Fluo-8 calcium influx, capsaicin EC20 potentiation. potentiation, % at 8.33 µM. hit rate 0.02% among 320,000. AID 540277; in the data active = potentiation above about 80%; inconclusive = between about 30% and that limit; also: 0% is about no effect
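Fluo-8 calcium influx in TRPV1-expressing cells, kinetic read (ex 480/em 520 nm). Compound added and read 3 min for agonist activity, followed by capsaicin at EC20 final and 2 min further read for enhancement.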
D1 potentiator = enhances dopamine response at the human D1 receptor. AID 504651. hit rate 0.036% among 360,000. P21728. potentiation, % at 10 µM. HEK293 TREx D1 cells, calcium flux, dopamine EC20 potentiation; in the data active = potentiation above about 30%; also: 0% is about no effect
TRPV1 agonist = human TRPV1 agonism; hit rate 0.19% among 320,000; Q8NER1; TRPV1-expressing cells, Fluo-8 calcium influx, agonist mode; AID 540275; activation, % at 8.33 µM; in the data active = activation above about 80%; inconclusive = between about 30% and that limit; also: 0% is about no effect
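TRPV1-expressing cells were cultured overnight at 35.5C and loaded with Fluo-8 calcium dye for 40 to 90 min at room temperature. After a 10 s baseline, compound was added and calcium influx was read kinetically for 3 min (ex 480/em 520 nm).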
D1 antag = human D1 dopamine receptor antagonism. HEK293 TREx D1 cells, calcium flux, dopamine EC80; active compounds read low. P21728. activity change, negative = inhibition, % at 10 µM. hit rate 3.2% among 360,000; in the data active = activity change below about -30%; also: % is scaled to controls: 0 for no effect and ±100 for the full control effect
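Calcium flux readout: force-coupled, inducible Hek293 Trex D1 line, cells induced overnight at 30 C with tetracycline, dye-loaded 30–90 min at RT. Antagonism scored against EC80 dopamine challenge given 180 s after compound.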
Numbers without * were called inactive; ? = inconclusive; / = not tested or not shown; ! = not confirmed by another sample. An excerpt weighted towards active compounds, which were near 4.2% of everything screened.

SMILES	D1 ag	TRPV1 PAM	D1 potentiator	TRPV1 agonist	D1 antag
O=C(NCc1ccco1)c1sc(=S)n2c1[nH]c(=O)c1ccccc12	49*	24	-8	2	-28
Cc1onc(-c2c(F)cccc2Cl)c1C(=O)NCc1ccccn1	3	7	4	-1	-39*
Cc1cc(/C=C2\SC(=O)NC2=O)c(C)n1-c1ccc(N(C)C)cc1	-3	10	-10	5	-52*
Clc1cccc(-n2ncc3c(NCCCN4CCOCC4)ncnc32)c1	1	/	3	/	-77*
CC(C)(C)c1ccc(C(=O)Nc2nc3nc(-c4ccccc4)cc(=O)n3[nH]2)cc1	4	/	-4	/	0
CCCCNC(=O)c1cc(-c2ccc(OC)cc2)nc2n[nH]c(-c3cccc([N+](=O)[O-])c3)c12	3	/	3	/	22
Cc1cc(C(=O)Cn2nnc3ccccc3c2=O)c(C)n1-c1ccccc1F	3	-1	25	4	-53*
Cc1[nH]nc(N2CCCCCC2)c1[N+](=O)[O-]	1	28	-9	-4	-41*
Cn1cccc1CNC(=S)Nc1ccccc1Cl	4	-4	-10	20	-42*
COc1cc(O)c(C(CCN2CCCCC2)c2ccc(N(C)C)cc2)c(OC)c1 (stereo unspecified)	10	-22	0	-2	-34*
CC1(c2ccccc2)NC(=O)N(CC(=O)Nc2ccc3c(c2)OCO3)C1=O (stereo unspecified)	3	-8	-3	14	6
COc1ccc(CNC(=O)CCc2c(C)nc3nc(CNC(=O)OC(C)(C)C)nn3c2C)cc1	2	/	0	/	4
COCCCNC(=O)c1ccc2c(=O)n(CC3CCCO3)c(=S)[nH]c2c1 (stereo unspecified)	2	-9	-1	1	10
Cc1ccc(CNC(=O)CN(c2cccc([N+](=O)[O-])c2)S(C)(=O)=O)cc1	-1	3	-3	-1	-35*
CCOc1ccc(CN2C(=O)c3ccccc3Sc3ccc(C(=O)N4CCN(C)CC4)cc32)cc1	5	/	8	/	-17
CCOc1ccccc1CNC(=O)c1ccc2c(c1)N(Cc1ccc(C)cc1)CCS2	0	/	-1	/	-4
COc1cccc(CN(C)C(=O)c2ccc(C)c(S(=O)(=O)N3CCCCC3)c2)c1	2	-9	-9	12	-36*
COc1cccc(NC(=O)CSc2nc(C)c(Cc3ccccc3)c(=O)[nH]2)c1	2	/	-1	/	-73*
CCC1(c2ccccc2)NC(=O)N(CC(=O)Nc2cc(S(=O)(=O)N3CCCCC3)ccc2N(C)C)C1=O (stereo unspecified)	5	15	-3	3	-20
Cc1ccc(-c2nnc(Nc3cccc(C(F)(F)F)c3)c3ccccc23)cc1S(=O)(=O)N1CCOCC1	7	/	3	/	-11
Cc1csc(Sc2ccc([N+](=O)[O-])cc2C(=O)OCC(=O)NC2CCCC(C)C2C)n1 (stereo unspecified)	1	20	3	-1	-32*
O=C(NC1CCCCC1)C(c1ccccc1F)N(C(=O)c1csnn1)C1CCCC1 (stereo unspecified)	61*	-8	/	-6	-23
COc1ccnc(N=CNOCc2ccc(F)cc2Cl)c1C#N	-2	11	1	0	/
CCC(=O)Nc1sc2c(c1C(=O)Nc1ccc(Br)cc1)CCCCC2	4	/	-3	/	-31*
CCOCCCn1c(=N)c(C(=O)NCc2cccnc2)cc2c(=O)n3ccccc3nc21	1	/	1	/	1
SMILES	D1 ag	TRPV1 PAM	D1 potentiator	TRPV1 agonist	D1 antag
COc1ccccc1CNC(=O)CN1C(=O)CCc2cc(S(=O)(=O)N3CCCCC3)ccc21	-1	/	1	/	-56*
Fc1cccc(NC(=S)N2CCN(c3ccccn3)CC2)c1	6	7	-11	17	-13
Cc1cc(N2CCN(C(c3ccccc3)c3ccccc3)CC2)n2ncnc2n1	5	-23	-2	?	8
CC(=O)NCCC(=O)N(C)CC1CCN(CCc2cccc(C(F)(F)F)c2)CC1	3	2	-3	-6	3
CCN(CC)c1ccc(NC(=O)c2ccc3c(c2)OCO3)c(C)c1	4	-20	-6	82*	-41*
CCn1cc(C(=O)NCc2ccccc2Cl)c(=O)c2cc(S(=O)(=O)N3CCCCC3)ccc21	1	/	2	/	-5
N=C1C(c2ccccc2)=C(O)CN1CCO	1	3	1	-2	-30*
Cc1ccc(C)c(NC(=O)CSc2nncn2C)c1	-3	8	-5	2	-33*
O=C(Cc1ccc(F)cc1)Nc1cccc(-c2nc3cccnc3s2)c1	-1	/	3	/	-3
O=C(Nc1ccc2nc(SCC(=O)N3CCCc4ccccc43)sc2c1)c1cccc(Cl)c1	8	/	1	/	-3
Cc1c(C(=O)NCCc2ccc(Cl)cc2)sc2nc3n(c(=O)c12)CCC3	1	-2	-6	-2	11
Cc1ccc(Nc2nc(N)nc(CSc3nccn3C)n2)c(C)c1	-1	-12	-2	0	-33*
Cc1c(C(=O)OCC(=O)N2c3ccccc3CC2C)oc2ccccc12 (stereo unspecified)	1	-10	1	7	-65*
CCN1C(=O)C(CC(=O)Nc2ccc(OC)cc2)N(CCc2ccc(OC)cc2)C1=S (stereo unspecified)	21	6	-6	-5	-33*
CC(C)N1CCc2c(sc(NC(=O)c3nc4ccccc4s3)c2C(N)=O)C1	2	7	-6	0	-11
CN1/C(=C\C=C2/SC(=S)NC2=O)C(C)(C)c2ccccc21	436*	-1	12	?	-29
CCOC(=O)N1CCC(c2cc(=O)n3[nH]cc(C(=O)OC)c3n2)CC1	-2	19	-5	1	11
O=C(O)CCCN1C(=O)NC2NC(=O)NC21 (stereo unspecified)	1	-13	-5	-1	-31*
CCOC1(OCC)N=C(N)C2(C#N)C(c3cccc(C)c3)C12C#N (stereo unspecified)	0	24	-2	2	-82*
CSc1nncc(/C(C)=N\Nc2ccccc2)n1	0	14	-4	4	-37*
CCS(=O)(=O)N1CCC(C(=O)NCCC(C)C)CC1	-2	/	0	/	-4
CCOC(=O)CC(NC(=O)Cn1nnc(-c2ccccc2F)n1)c1ccc(OC)cc1 (stereo unspecified)	13	15	-4	-2	16
CCn1cc(CN2CCC(C(=O)Nc3cccc(-c4cccc(OC)c4)c3)CC2)cn1	2	5	3	-2	-3
O=C(NCc1ccc2c(c1)CCN2C(=O)c1ccncc1)c1ccccc1F	12	/	1	/	-1
CC1CCc2c(cc(-c3ccccc3)n2-c2ccc(C(=O)NC(C)C)cc2)C1 (stereo unspecified)	7	/	-5	/	-39*
Cc1ccc(/C=N/NC(=S)N2CCOCC2)cc1	3	-11	-4	26	-14

Compound activity: PubChem, National Center for Advancing Translational Sciences (NCATS)
